Screens (PubChem)
RECQ1 helicase = inhibitors of human RECQ1 DNA helicase; P46063; RECQ1 DNA unwinding, red fluorescence kinetic read; Potency, µM (series often up to 57.3 µM), inactives show top-dose activity, negative = inhibition, hits mostly inhibitors; 0.54% of 240,000 active; AID 2549;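 also: plate controls were vehicle for no effect and no enzyme for full effect; nearly all actives have a fitted effect of over 30% in size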
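50 nM RECQ1T1 preincubated 15 min with compound in Tris pH 8.0 buffer with MgCl2, DTT, Tween-20 and 2.5 ug/ml poly(dI-dC); started with 200 nM TAMRA/BHQ-2 forked duplex and 2 mM ATP. Unwinding read as fluorescence (525/598 nm), two reads 2 h apart.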
BLM helicase inh-1 = blocks DNA unwinding by human BLM helicase. P54132. recombinant BLM DNA unwinding, fluorescence dequenching. Potency, µM (highest dose often 56.1 µM), inactives show at the top dose activity change, negative = inhibition, actives largely listed as inhibitors. 0.2% of 350,000 active. AID 2528;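 also: plate controls were vehicle for no effect and no enzyme for full effect; nearly all actives have a fitted effect of over 35% in size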
L3MBTL1 inh-1 = L3MBTL1 (human) inhibition. Q9Y468. AlphaScreen L3MBTL1–H3K9me1 peptide binding. Potency, µM (top dose mostly 57.1 µM), for inactives: at the highest dose activity, negative = inhibition, hits mostly inhibitors. 0.66% of 230,000 active; also: % is scaled to controls: 0 for no effect and ±100 for the full control effect; nearly all actives have a fitted effect of over 60% in size
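AlphaScreen assay: L3MBTL1 (50 nM final) was preincubated 30 min at room temperature with biotinylated H3(1-15)K9me1 peptide (75 nM final), then 30 min with library compounds; streptavidin donor and nickel chelate acceptor beads (10 ug/mL final) added, 30 min dark.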
WRN helicase inh-1 = inhibitors of human WRN helicase; Potency, µM (highest dose often 114 µM), for inactives: at the top dose activity change, negative = inhibition, usual class: inhibitors; WRN helicase unwinding, fluorescent forked duplex, kinetic; 0.46% of 360,000 active; AID 651768; Q14191; also: % is scaled to controls: 0 for no effect and ±100 for the full control effect; nearly all actives have a fitted effect of over 55% in size
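Enzyme (20 nM final) and test compound sit together 15 min at room temperature before substrate addition. Substrate is a single-forked duplex oligonucleotide (100 nM) labelled with fluorophore and quencher, with 2 mM ATP; helicase unwinding raises red fluorescence, read kinetically.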
FEN1 inh-1 = human FEN1 inhibition; AID 588795; Potency, µM (doses to about 114 µM), inactives show at the top dose activity change, negative = inhibition, most hits filed as inhibitors; Recombinant FEN1 flap cleavage, fluorescence, 15 min; 0.35% of 390,000 active; P39748; also: % is scaled to controls: 0 for no effect and ±100 for the full control effect; nearly all actives have a fitted effect of over 65% in size
Target sequence (P39748 whole entry, looked up): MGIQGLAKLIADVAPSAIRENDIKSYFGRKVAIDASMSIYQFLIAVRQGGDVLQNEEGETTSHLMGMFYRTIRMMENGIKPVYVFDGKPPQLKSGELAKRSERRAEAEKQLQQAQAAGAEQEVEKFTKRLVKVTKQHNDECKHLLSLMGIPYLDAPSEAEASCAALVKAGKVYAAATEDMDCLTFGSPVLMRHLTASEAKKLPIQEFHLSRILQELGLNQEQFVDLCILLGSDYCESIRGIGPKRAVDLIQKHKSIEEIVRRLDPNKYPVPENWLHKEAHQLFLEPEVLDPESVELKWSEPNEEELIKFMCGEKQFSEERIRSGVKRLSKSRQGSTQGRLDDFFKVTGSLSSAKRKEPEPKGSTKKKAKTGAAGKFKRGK
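Compounds are tested as a concentration series against 10 nM FEN1; after a 15 min room-temperature preincubation, 50 nM substrate starts cleavage, with plate reads at 0 and 15 min. Normalized responses are fitted by a Hill equation.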
APE1 inh = blocks human APE1 abasic DNA cleavage; P27695; recombinant APE1, TAMRA/BHQ-2 abasic DNA cleavage fluorescence; Potency, µM (doses to about 65.8 µM), for the others: at the top dose activity change, negative = inhibition, most hits filed as inhibitors; 0.35% of 350,000 active; AID 2517;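 also: plate controls were vehicle for no effect and reference inhibitor for full effect; nearly all actives have a fitted effect of over 55% in size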
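Enzyme (0.75 nM final) and test compound are incubated 15 min at room temperature before adding 50 nM quenched THF abasic-site duplex. Cleavage dequenches TAMRA, followed at 525/598 nm over three reads one minute apart.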
L3MBTL1 inh-2 = blocks human L3MBTL1 methyl-lysine binding; 91% of 500 active; shares compounds with L3MBTL1 inh-1; L3MBTL1 methyl-lysine binding inhibition, biochemical qHTS; Potency, µM, most hits filed as inhibitors; AID 540279; also: nearly all actives have a fitted effect of over 70% in size
L3MBTL1 ctr = counter-screen for L3MBTL1 inhibitors: AlphaScreen signal interference; Potency, µM (series often up to 57.1 µM), for inactives: at the top dose activity change, negative = inhibition, most hits filed as inhibitors; 500 tested, under 10 active; AlphaScreen counterscreen, signal inhibition; shares compounds with L3MBTL1 inh-1; also: 0% is about no effect
FEN1 inh-2 = confirmation of human FEN1 inhibitors; shares compounds with FEN1 inh-1; FEN1 flap cleavage, TAMRA/BHQ2 fluorogenic DNA substrate; 79% of 880 active; Potency, µM, most hits filed as inhibitors; also: nearly all actives have a fitted effect of over 60% in size
WRN helicase inh-2 = confirmation of human WRN helicase inhibitors | shares compounds with WRN helicase inh-1 | WRN helicase DNA unwinding, fluorescence kinetic | Potency, µM (top dose mostly 57.1 µM), for the others: at the top dose activity, negative = inhibition, usual class: inhibitors | 63% of 610 active; also: nearly all actives have a fitted effect of over 65% in size
TO DNA binding = binds DNA, flagged in WRN inhibitor counterscreen; shares compounds with WRN helicase inh-1; Potency, µM (titrated, usually from 57.1 µM), inactives show at the highest dose activity change, negative = inhibition, actives largely listed as inhibitors; thiazole orange DNA binding displacement, fluorescence; 10% of 610 active;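 also: drop in dye fluorescence marks compound binding to DNA; % is scaled to controls: 0 for no effect and ±100 for the full control effect; nearly all actives have a fitted effect of over 60% in size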
BLM helicase inh-2 = BLM helicase inhibition, WRN selectivity check | shares compounds with WRN helicase inh-1 | Recombinant BLM helicase DNA unwinding, red fluorescence | Potency, µM (highest dose often 57.1 µM), inactives show at the top dose activity change, negative = inhibition, usual class: inhibitors | 60% of 610 active | AID 720503; also: nearly all actives have a fitted effect of over 60% in size
Active calls of the source: *; i = inactive; ? = inconclusive; / = no result given. Rows were chosen to be rich in hits. Some 1% of all compounds tested hit in one or more screens of this group. Calls follow the shape of the dose curve; as a rule, active = well fitted curve in the direction sought with a large enough effect; inconclusive = small, poorly fitted or top-dose-only effect, or another doubt; inactive = no such curve, though single readings can be large; an effect the other way counts as inactive or inconclusive. Potency is read from the fitted curve at half-maximal effect.

SMILES	RECQ1 helicase	BLM helicase inh-1	L3MBTL1 inh-1	WRN helicase inh-1	FEN1 inh-1	APE1 inh	L3MBTL1 inh-2	L3MBTL1 ctr	WRN helicase inh-2	TO DNA binding	BLM helicase inh-2	others
N#C/C(=C/c1ccccc1)c1nn(CCO)c(N)c1C#N	-3.2%	-6.7%	-2.1%	-5.3%	4.8%	-2.6%	/	/	/	/	/
CN(C)c1ccc(CNC(=O)CN2CCSc3ccc(S(=O)(=O)N(C)C)cc32)cc1	/	1.0%	/	/	-1.5%	/	/	/	/	/	/
CC(NC(=O)CCC(=O)Nc1ccccc1O)c1ccccc1 (stereo not given)	/	/	/	0.0%	8.4%	/	/	/	/	/	/
Cc1ccc2[nH]c(=O)c(CN(CCO)Cc3nnnn3Cc3ccco3)cc2c1	/	/	/	/	-17.4%	/	/	/	/	/	/
Cc1ccc(C)c(NS(=O)(=O)c2ccc3[nH]c(=O)oc3c2)c1	i	-7.7%	31.6µM*	-19.7%	-6.3%	-1.3%	26.7*	12.7%	/	/	/
COc1ccccc1Sc1nc(-c2ccccn2)ncc1OC	1.9%	-6.9%	3.98µM*	7.2%	-3.0%	0.7%	18.9*	-21.1%	/	/	/
O=C(O)CSc1nc2sc3c(c2c(=O)n1Cc1ccccc1)CCCCC3	/	-7.8%	/	-3.2%	-6.3%	20.6%	/	/	/	/	/
Cc1ccc(OCC(=O)c2c(N)n(C)c(=O)n(C)c2=O)c([N+](=O)[O-])n1	/	/	7.94µM*	44.7µM*	?	15µM*	0.844*	?	17.1µM*	-13.8%	4.82µM*
N#Cc1c(NC(=O)/C=C/c2ccco2)sc2c1CCCC2	-19.1%	-7.4%	-19.3%	?	3.7%	?	/	/	/	/	/
COc1ccc(C2=Nn3c(nnc3-c3ccccn3)SC2)cc1OC	-7.5%	6.0%	25.1µM*	-15.3%	5.7%	-10.6%	?	-19.1%	/	/	/
O=C1OC(c2cccs2)=N/C1=C/c1ccc(-c2cccc(C(=O)O)c2)o1	?	110.3%	0.562µM*	?	39.8µM*	17.8µM*	3.36*	-6.2%	19.2µM*	?	?
O=C1/C(=C/c2ccccn2)SC(=S)N1Cc1ccccc1	-7.0%	0.5%	1.5%	-27.3%	4.8%	?	/	/	/	/	/
O=C(c1ccc(=O)oc1)N1CCCc2ccccc21	?	?	17.8µM*	?	56.2µM*	31.6µM*	1.5*	-2.9%	21.5µM*	-8.8%	24.1µM*
O=C(c1ccccc1)c1ccc2nc(-c3ccco3)c(-c3ccco3)nc2c1	?	14.1µM*	7.94µM*	15.8µM*	?	?	7.52*	-27.0%	15.2µM*	24.1µM*	8.57µM*
COc1ccc(S(=O)(=O)N2CCN(C(=O)c3cc4c(s3)CCC4)CC2)cc1	/	/	3.55µM*	35.5µM*	44.7µM*	2.67µM*	3.36*	-4.8%	7.64µM*	?	1.08µM*	FEN1 inh-2=75.7*
O=C(O)c1cccc(S(=O)(=O)Nc2ccc([N+](=O)[O-])cc2O)c1	-11.7%	-1.6%	0.3%	-20.5%	13.8%	-2.7%	/	/	/	/	/
